A number with no mark means an inactive call. Calls of active or inactive are those of the source. Cut-off read from the data, not from the text of the source, unless noted: active = inhibition above about 33%; inactive = the rest.

Steroidogenic factor 1 (Homo sapiens), sequence (Q13285 whole entry, looked up): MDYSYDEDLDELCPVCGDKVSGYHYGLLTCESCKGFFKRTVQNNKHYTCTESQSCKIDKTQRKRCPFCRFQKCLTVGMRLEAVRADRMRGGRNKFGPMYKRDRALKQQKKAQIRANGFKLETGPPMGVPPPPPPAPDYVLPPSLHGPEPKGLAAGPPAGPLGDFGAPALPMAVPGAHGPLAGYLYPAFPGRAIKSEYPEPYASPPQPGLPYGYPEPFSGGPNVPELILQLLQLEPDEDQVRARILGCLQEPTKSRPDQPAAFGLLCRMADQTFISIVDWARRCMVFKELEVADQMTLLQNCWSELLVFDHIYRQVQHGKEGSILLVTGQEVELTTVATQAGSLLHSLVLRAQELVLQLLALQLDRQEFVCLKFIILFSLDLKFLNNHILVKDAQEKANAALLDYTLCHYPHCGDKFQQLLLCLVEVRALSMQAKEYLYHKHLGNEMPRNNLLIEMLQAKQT

The first assay addresses Steroidogenic factor 1 (Homo sapiens) (UniProt Q13285). The assay is described as follows: inverse agonism at SF1 nuclear receptor – cell-based, luminescence, high throughput, counter-screen for LRH-1 inverse agonist project (AID 651614; in the data active = inhibition above about 44%;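 note: cells cotransfected with StAR promoter reporter and SF1 expression vector; 0% = vehicle on cells with receptor and 100% = vehicle on cells lacking receptor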). The conditions noted are these: cell-based SF1 luciferase reporter, at 3.6 µM, hits give high values. A general note: A counterscreen serves to expose hits that act by an unwanted route or on another target.
For orientation: inhibition means the drop in the measured response relative to a control, in per cent. Consider `CCOC(=O)[C@]12Cc3cc(Cl)ccc3[C@H]1N(C1CCCCC1)C(=O)c1ccccc12`, for which the inhibition was 89.1% (active). With `C=C1C(=O)O[C@@H]2C[C@@H](C)[C@@H]3C4OC4C(=O)[C@@]3(C)[C@@H](O)[C@H]12` (stereo partly specified), the inhibition was 67.9% (active). Same read-out and setting: under `O=c1[nH]c2ccccc2n1C1CCN(Cc2ccc(-c3[nH]c4cc5ncnc5cc4nc3-c3ccccc3)cc2)CC1` stands 44% (active); under `C[C@@H]1O[C@@H](O[C@H]2C[C@@H](O)[C@]3(CO)[C@H]4[C@H](O)C[C@]5(C)[C@@H](C6COC(=O)C6)CC[C@]5(O)[C@@H]4CC[C@]3(O)C2)[C@H](O)[C@H](O)[C@H]1O` (stereo partly specified), 87.3% (active). On the same count and under the same terms, under `Cc1ccccc1-n1c(/C=C/c2ccccn2)nc2ccccc2c1=O` stands 52% (active); under `CC(=O)OC(C)(C)/C=C/C(=O)C(C)(O)C1C(O)CC2(C)C3CC=C4C(CC(O)C(=O)C4(C)C)C3(C)C(=O)CC12C` (stereo unspecified), 59.2% (active); under `COC(=O)C(C)Oc1cc(C)cc2oc(=O)c3c(c12)CCC3` (stereo unspecified), 67.7% (active). Still for that read-out and setting: under `OC1(c2ccc(F)cc2)CC2CCC(C1)N2Cc1nnnn1C1CCCC1` (stereo unspecified) stands 50.3% (active); under `CC(=O)c1cn(Cc2ccccc2C#N)c2ccccc12`, 55.8% (active).

Consider `CCN(CC)C(=O)COc1cc(C)cc2oc(=O)c3c(c12)CCCC3`, for which the inhibition was 59% (active). On the same count and under the same terms, under `CC(=O)OC1C(O)C(C)OC(OC2C(OC(=O)C3CCC4C(C3)OC3(CC(OC(=O)/C=C/c5ccccc5)C(C)CO3)C43CO3)OC(C)C(O)C2OC(C)=O)C1O` (stereo unspecified) stands 97.5% (active); under `COc1ccc(NS(=O)(=O)c2ccc(OCC(=O)N3CCN(C)CC3)cc2)cc1Cl`, 34.7%; under `CCOC(=O)c1c(C)n(CC(O)CN2CCOCC2)c2cc(Br)c(OC)cc12` (stereo unspecified), 47.9% (active). Same read-out and setting: the figure for `COC(=O)C(C)Oc1cc(C)cc2oc(=O)c3c(c12)CCCC3` (stereo unspecified) is 55.9% (active). On to `CC(C)N(C(=O)CCl)c1ccccc1`, for which the inhibition is 51.7% (active).

As to `CCOC(=O)[C@]12Cc3cc(Cl)ccc3[C@H]1N(CC(=O)OC)C(=O)c1ccccc12`, the inhibition is 64.4% (active). The same measure, in the same setting: under `CCOC(=O)[C@]12Cc3ccc(C)cc3[C@H]1N(C1CCCCC1)C(=O)c1ccccc12` stands 29.8%; under `N#CCCn1cc(C(=O)Nc2ccccc2Cl)c(-c2ccc([N+](=O)[O-])cc2)n1`, 59.8% (active). For `CN1C(=O)C(=Cc2ccc(N3CCCCCC3)cc2)C(=O)N(C)C1=O`, the inhibition was 48.1% (active). On to `NC(Cc1ccc(F)cc1)c1csc(Nc2ncccn2)n1` (stereo unspecified), for which the inhibition was 38.9%. Take `COC(=O)COc1cc(C)cc2oc(=O)c3c(c12)CCCC3`: the inhibition is 50.6% (active).

Take `N#Cc1ccc2nc(-c3ccc(CN4CCC(n5c(=O)[nH]c6ccccc65)CC4)cc3)c(-c3ccccc3)nc2c1`: the inhibition is 43.2% (active). Same read-out and setting: under `CC(=O)O[C@H]1C(=O)[C@@]2(C)C([C@H](OC(=O)c3ccccc3)[C@]3(O)C[C@H](OC(=O)[C@H](O)[C@@H](NC(=O)Cc4ccccc4)c4ccccc4)C(C)=C1C3(C)C)[C@]1(OC(C)=O)CO[C@@H]1C[C@@H]2O` (stereo partly specified) stands 54.9% (active).

System in the next assay: not listed separately
The assay is described as follows: compounds suppressing VP16-driven luciferase signal – cell-based, luminescence, high throughput, counter-screen for LRH-1 inverse agonist project (AID 651615). The conditions noted are these: Gal4-VP16 luciferase reporter cells, at 3.6 µM, hits give high values.
With `O=C1Nc2ccccc2/C1=C/c1cnc[nH]1`, the inhibition was -10.7%.

For the compound `CCOC(=O)[C@]12Cc3cc(OC)ccc3[C@H]1N(C1CCCCC1)C(=O)c1ccccc12`, the inhibition was 87.4% (active). With `CCCCn1c(NC(=O)c2ccc(Br)o2)c(C(=O)OCC)c2nc3ccccc3nc21`, the inhibition is 7.64%. For `N#Cc1ccc(NC(=S)N2Cc3ccccc3-n3nncc3C2)cc1`, the inhibition was 10.9%. Still for that read-out and setting: under `Cc1nn(Cc2ccccc2)c(C)c1C(=O)OCC(=O)Nc1ccccc1SCC#N` stands 2%; under `N#CCCn1cc(C(=O)Nc2ccc([N+](=O)[O-])cc2)c(-c2ccccc2)n1`, 15.5%; under `CCC(C)N1C(=O)/C(=C\c2ccc(N3CCCCCC3)cc2)C(=O)NC1=S` (stereo unspecified), -2.53%. For the compound `CCOC(=O)[C@]12Cc3cc(C)ccc3[C@H]1N(C1CCCCC1)C(=O)c1ccccc12`, the inhibition was 88.4% (active). Still for that read-out and setting: under `CC1OC(OC2C=C3CCC4C(CCC5(C)C(c6ccc(=O)oc6)CCC45O)C3(C)CC2)C(O)C(OC2OC(CO)C(O)C(O)C2O)C1O` (stereo unspecified) stands 94.4% (active); under `CC[n+]1c(/C=C/C=C/c2ccc(N(C)C)cc2)sc2ccccc21`, 86.5% (active). Still for that read-out and setting: the figure for `N#CCCn1cc(C(=O)Nc2ccccc2Br)c(-c2ccc([N+](=O)[O-])cc2)n1` is 1.09%. On to `c1ccc2c(c1)[IH]c1ccccc1-2`, for which the inhibition was 72.8% (active).

As to `CC1=CC(O)C(O)C2(C)C1CC1OC(=O)CC3C(C)C(O)C(=O)C2C13CO` (stereo unspecified), the inhibition is -0.77%. Consider `Cc1cc(OC(=O)c2ccco2)c2c3c(c(=O)oc2c1)CCCC3`, for which the inhibition was 20.2%. The same measure, in the same setting: the figure for `CCOc1cc(C=O)ccc1O` is -3.05%; for `CCOC(=O)[C@]12Cc3cc(Cl)ccc3[C@H]1N(C1CCCCC1)C(=O)c1ccccc12` it is 92.8% (active). On the same count and under the same terms, under `C=C1C(=O)O[C@@H]2C[C@@H](C)[C@@H]3C4OC4C(=O)[C@@]3(C)[C@@H](O)[C@H]12` (stereo partly specified) stands 82.8% (active); under `O=c1[nH]c2ccccc2n1C1CCN(Cc2ccc(-c3[nH]c4cc5ncnc5cc4nc3-c3ccccc3)cc2)CC1`, 25%. The same measure, in the same setting: under `C[C@@H]1O[C@@H](O[C@H]2C[C@@H](O)[C@]3(CO)[C@H]4[C@H](O)C[C@]5(C)[C@@H](C6COC(=O)C6)CC[C@]5(O)[C@@H]4CC[C@]3(O)C2)[C@H](O)[C@H](O)[C@H]1O` (stereo partly specified) stands 66.4% (active); under `Cc1ccccc1-n1c(/C=C/c2ccccn2)nc2ccccc2c1=O`, 5.08%; under `CC(=O)OC(C)(C)/C=C/C(=O)C(C)(O)C1C(O)CC2(C)C3CC=C4C(CC(O)C(=O)C4(C)C)C3(C)C(=O)CC12C` (stereo unspecified), 59.7% (active).

Take `COC(=O)C(C)Oc1cc(C)cc2oc(=O)c3c(c12)CCC3` (stereo unspecified): the inhibition is -163%. The same measure, in the same setting: the figure for `OC1(c2ccc(F)cc2)CC2CCC(C1)N2Cc1nnnn1C1CCCC1` (stereo unspecified) is -0.39%.

In the case of `CC(=O)c1cn(Cc2ccccc2C#N)c2ccccc12`, the inhibition is 55.5% (active).

Regarding `CCN(CC)C(=O)COc1cc(C)cc2oc(=O)c3c(c12)CCCC3`, the inhibition was -18.9%. As to `CC(=O)OC1C(O)C(C)OC(OC2C(OC(=O)C3CCC4C(C3)OC3(CC(OC(=O)/C=C/c5ccccc5)C(C)CO3)C43CO3)OC(C)C(O)C2OC(C)=O)C1O` (stereo unspecified), the inhibition is 97.4% (active). The same measure, in the same setting: the figure for `COc1ccc(NS(=O)(=O)c2ccc(OCC(=O)N3CCN(C)CC3)cc2)cc1Cl` is 3.62%. Consider `CCOC(=O)c1c(C)n(CC(O)CN2CCOCC2)c2cc(Br)c(OC)cc12` (stereo unspecified), for which the inhibition is -12.2%. The same measure, in the same setting: the figure for `COC(=O)C(C)Oc1cc(C)cc2oc(=O)c3c(c12)CCCC3` (stereo unspecified) is -29.8%; for `CC(C)N(C(=O)CCl)c1ccccc1` it is -6.55%; for `CCOC(=O)[C@]12Cc3cc(Cl)ccc3[C@H]1N(CC(=O)OC)C(=O)c1ccccc12` it is 81.1% (active). Consider `CCOC(=O)[C@]12Cc3ccc(C)cc3[C@H]1N(C1CCCCC1)C(=O)c1ccccc12`, for which the inhibition was 84.1% (active). In the case of `N#CCCn1cc(C(=O)Nc2ccccc2Cl)c(-c2ccc([N+](=O)[O-])cc2)n1`, the inhibition was -6.5%.

Consider `CN1C(=O)C(=Cc2ccc(N3CCCCCC3)cc2)C(=O)N(C)C1=O`, for which the inhibition is -4.85%. Still for that read-out and setting: the figure for `NC(Cc1ccc(F)cc1)c1csc(Nc2ncccn2)n1` (stereo unspecified) is 49.8% (active). On to `COC(=O)COc1cc(C)cc2oc(=O)c3c(c12)CCCC3`, for which the inhibition is -11.3%. On the same count and under the same terms, the figure for `N#Cc1ccc2nc(-c3ccc(CN4CCC(n5c(=O)[nH]c6ccccc65)CC4)cc3)c(-c3ccccc3)nc2c1` is 27.1%.

`CC(=O)O[C@H]1C(=O)[C@@]2(C)C([C@H](OC(=O)c3ccccc3)[C@]3(O)C[C@H](OC(=O)[C@H](O)[C@@H](NC(=O)Cc4ccccc4)c4ccccc4)C(C)=C1C3(C)C)[C@]1(OC(C)=O)CO[C@@H]1C[C@@H]2O` (stereo partly specified): the inhibition was 36.1% (active).

For the origin of these results see PubChem BioAssay.
